36 compounds from paper PMC5540273 (PLoS ONE, 2017) can be followed below.
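Also: KINOMEscan kinase panel screen.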

This assay concerns ABL1-phosphorylated. As to conditions: concentration: 1 μM, replicates: in singlicate; n = 1.
On to `CCCCc1nn2ncccc2c1-c1ccnc(NC2CC2)n1` [GW684374], for which the “%Inh” value turned out to be 0%.
With `COC(=O)C(NC(=O)NC1CCN(c2ccnc(Nc3ccc(F)cc3)n2)C1)c1ccccc1` (stereo not drawn) [GSK1379712] the figure was 0%.
Turning to `O=c1cc(N2CCOCC2)nc2n(Cc3ccccc3F)ccn12` [GSK2297428], the “%Inh” value is reported as 0%.
The value for `CS(=O)(=O)Cc1ccc(Nc2nccc(-c3c(-c4cccc(NC(=O)C5CCCCC5)c4)nn4ncccc34)n2)cc1` [GSK350559] was 15%; that for `Cc1cnc(N)c(/C=C/c2cncc(C(=O)NCCc3ccc(Cl)cc3Cl)c2)c1.Cl` [GSK190937] was 0%; that for `CS(=O)(=O)CCNCc1nc(-c2ccc3ncnc(Nc4ccc5c(cnn5Cc5ccccc5)c4)c3c2)cs1.Cl.Cl` [GW569716] was 0%.
With `CC[C@@H]1CO[C@H](C(=O)Nc2ccccc2)CN1c1cc(-c2ccc3c(N)n[nH]c3c2)nc(NC)n1` [GSK2376236] the figure was 0%; with `CC(=O)c1c(C)c2cnc(Nc3ccc(N4CCNCC4)cn3)nc2n(C2CCCC2)c1=O`, 0%.
As to `COc1ccc(-c2coc3ccc(-c4nnc(C)o4)cc23)cc1`, the “%Inh” value worked out at 7%.
With `Cc1c(Cn2c(C)c(C)n3c(=O)cc(N4CCOCC4)nc23)cccc1C(F)(F)F` [GSK2328680], the “%Inh” value turned out to be 0%.
With `CNc1cc(-c2ccc3c(N)n[nH]c3c2)nc(N)n1` [GSK2224810] the figure was 0%; with `Cc1ccc(NC(=O)c2ccc(Cl)cc2)cc1-c1ccc(C(=O)Nc2ccncc2)cc1` [GSK1398467], 0%; with `CCn1c(-c2ccccc2)nc2cnccc21` [SB-733416], 13%.
With `CN1c2ccc(-c3ccc(C(N)=O)cc3)cc2-c2[nH]ncc2S1(=O)=O` the figure was 9%; with `CS(=O)(=O)CCNCc1nc(-c2ccc3ncnc(Nc4ccc(OCc5ccccc5)c(Cl)c4)c3c2)cs1.Cl` [GW582764], 0%.
As for `COC(=O)c1cccc(NC(=O)NC2CCN(c3ccnc(Nc4ccc(OC)cc4)n3)C2)c1` (stereo not drawn) [GSK1379746], the “%Inh” value amounted to 0%.
The value for `NS(=O)(=O)c1cccc(N/C=C2\C(=O)Nc3ccc(S(=O)(=O)Cc4c(Cl)cccc4Cl)cc32)c1` [GSK398099] was 0%; that for `CC(=O)c1cccc(NC(=O)NC2CCN(c3ccnc(Nc4ccc(F)cc4)n3)C2)c1` (stereo not drawn) [GSK1379710] was 0%; that for `O=C1NC(=O)C(c2ccc(Cl)cc2)=C1Nc1cccc(Cl)c1` [SB-317651] was 0%.
The value for `Cc1ccc(-c2nc(Nc3ccncc3)c3ccccc3n2)s1` [GSK189015] was 0%; that for `Cn1cnc2c(N)ncnc21` [SKF-97623] was 0%; that for `CNc1nc(-c2ccc3c(N)n[nH]c3c2)cc(N2C[C@@H](C(=O)NC3CCCCC3)OC[C@H]2C)n1` [GSK2375584] was 0%.
With `O=C(Nc1n[nH]c2nc(-c3ccco3)c(Br)cc12)C1CCN(Cc2ccccc2)C1.O=C(O)[C@H](O)[C@@H](O)C(=O)O` (stereo not drawn) [SB-742034] the figure was 23%; with `COc1ccc(Nc2nccc(NCCNC(=O)Nc3cc(C)ccc3C)n2)cc1` [GSK1379899], 0%; with `CC(C)c1cc(-c2ccc3c(N)n[nH]c3c2)nc(N)n1` [GSK2250882], 0%.
As to `O=C(Nc1n[nH]c2nc(-c3cccs3)c(Br)cc12)C1CCCC1` [SB-743341], the “%Inh” value was 19%.
Regarding `O=C1NC(=O)C(c2ccc(Cl)cc2)=C1Nc1ccc(O)cc1` [SB-340867], the “%Inh” value came out at 0%.
Take `COc1ccc(Nc2nccc(N3CCC(NC(=O)C(C)c4ccc(Cl)cc4)CC3)n2)cc1` (stereo not drawn) [GSK1379812]: the “%Inh” value is on record as 0%.
With `CC(C)c1ccc(O)cc1Nc1ccnc2ccc(C(F)(F)F)cc12` [GW482059], the “%Inh” value was found to be 0%.
Consider `CCn1c(-c2c(N)noc2C)nc2cnccc21` [SB-737856], for which the “%Inh” value was determined as 13%.
With `COc1ccc(Nc2nccc(N3CCC(NC(=O)C(C)c4ccc(Cl)cc4)C3)n2)cc1` (stereo not drawn) [GSK1379735] the figure was 0%; with `O=c1cc(N2CCOCC2)nc2n(Cc3cccc(Cl)c3Cl)c3ccccc3n12` [GSK2299009], 0%; with `CC(=O)c1c(C)c2cnc(Nc3ccn(C)n3)nc2n(C2CCCC2)c1=O`, 0%.
As for `Cc1nccc(-c2c(-c3ccc(F)cc3)ncn2CCCN2CCOCC2)n1.Cl` [SB-282975], the “%Inh” value stood at 0%.
The value for `COc1ccc(CSc2nnc(-c3ccc4c(c3)CCO4)o2)cc1` was 0%; that for `Cc1ccc(NC(=O)Nc2ccc(Cl)cc2)cc1-c1ccc(C(=O)Nc2ccncc2)cc1` [GSK1398472] was 5%.
